{
  "source": "the OligoGym collection",
  "data": [
    {"target": "PRODH2", "experiment": "pooled miR-30 sensor sort-seq; sequence = guide strand", "conditions": "shRNA", "values": [
      {"sequence": "TTATTGAATACATTTGAAAATA", "sensor-assay potency score (higher = more potent)": -1.75},
      {"sequence": "AAACGCTGTAGTGTTATTGAAT", "sensor-assay potency score (higher = more potent)": -0.964},
      {"sequence": "TTGCTTCCTCTTAAAATTGGAA", "sensor-assay potency score (higher = more potent)": -1.06},
      {"sequence": "AATACATTTGAAAATACGGTTC", "sensor-assay potency score (higher = more potent)": -0.869},
      {"sequence": "TAACAGGTCCGGAGCATCCTGG", "sensor-assay potency score (higher = more potent)": -1.03},
      {"sequence": "TTAAAATTGGAAACGCTGTAGT", "sensor-assay potency score (higher = more potent)": 0.00998},
      {"sequence": "TGAAAATACGGTTCTCACGTTT", "sensor-assay potency score (higher = more potent)": 0.0951}
    ]},
    {"target": "PROM2", "experiment": "pooled miR-30 sensor sort-seq; sequence = guide strand", "conditions": "shRNA", "values": [
      {"sequence": "TAGGACATCTGAGGTCTCCAGC", "sensor-assay potency score (higher = more potent)": -0.69},
      {"sequence": "TTCTCCTCCTGGACCATGCTGG", "sensor-assay potency score (higher = more potent)": -0.874},
      {"sequence": "TTGGGGGACATCAGAGACCAGG", "sensor-assay potency score (higher = more potent)": -1.48},
      {"sequence": "TAGCTTGTTGGTATACTGGTTG", "sensor-assay potency score (higher = more potent)": -0.045},
      {"sequence": "TTGTGCTCTGTCTTCACTCGTC", "sensor-assay potency score (higher = more potent)": 0.345},
      {"sequence": "TTGGCTAGGACATCTGAGGTCT", "sensor-assay potency score (higher = more potent)": 0.382},
      {"sequence": "TTCAGCTCTTGCACCACGCTGG", "sensor-assay potency score (higher = more potent)": -0.154},
      {"sequence": "TATTTGGAGGTCTTGACGGCAA", "sensor-assay potency score (higher = more potent)": -0.214},
      {"sequence": "TTGAGCTGCAGGACTGTCCAGA", "sensor-assay potency score (higher = more potent)": -0.114},
      {"sequence": "TCACACAGGATCACACGGCTGT", "sensor-assay potency score (higher = more potent)": 0.353},
      {"sequence": "TTGACGGCAAAGATGATGCTGG", "sensor-assay potency score (higher = more potent)": -0.136},
      {"sequence": "TGTAGGTCTCGTATCTCTGCAC", "sensor-assay potency score (higher = more potent)": -0.146}
    ]},
    {"target": "PRPS1", "experiment": "pooled miR-30 sensor sort-seq; sequence = guide strand", "conditions": "shRNA", "values": [
      {"sequence": "TACACTTTCACCAATTTCCACA", "sensor-assay potency score (higher = more potent)": -0.758},
      {"sequence": "TTGGTGACTACTACTGCCTCAA", "sensor-assay potency score (higher = more potent)": -0.00628},
      {"sequence": "TAAATTGTCATTGATTTCGCCA", "sensor-assay potency score (higher = more potent)": -0.0544},
      {"sequence": "TGATAATATGATCTGCACCTGC", "sensor-assay potency score (higher = more potent)": -0.404},
      {"sequence": "TTATCTTTCTTATCCTGCCGGG", "sensor-assay potency score (higher = more potent)": 0.175},
      {"sequence": "TTGTCATTGATTTCGCCACAAC", "sensor-assay potency score (higher = more potent)": -1.49},
      {"sequence": "TATTGGTGACTACTACTGCCTC", "sensor-assay potency score (higher = more potent)": -1.03},
      {"sequence": "TAATATGATCTGCACCTGCTAC", "sensor-assay potency score (higher = more potent)": -0.935},
      {"sequence": "TATCTTTCTTATCCTGCCGGGC", "sensor-assay potency score (higher = more potent)": -0.757},
      {"sequence": "TTTGCAACAAGCTTGGCTGAGA", "sensor-assay potency score (higher = more potent)": -0.163},
      {"sequence": "TCAGGTGAGACAATAGTGCAGT", "sensor-assay potency score (higher = more potent)": 0.663},
      {"sequence": "TCACTCTCTTAGCTCCACCAGC", "sensor-assay potency score (higher = more potent)": -0.945}
    ]},
    {"target": "PRPS2", "experiment": "pooled miR-30 sensor sort-seq; sequence = guide strand", "conditions": "shRNA", "values": [
      {"sequence": "TTCTGGAAATAGCTGGTCCAGA", "sensor-assay potency score (higher = more potent)": -1.31},
      {"sequence": "TATACTTGAAAGTTGTCGCCTC", "sensor-assay potency score (higher = more potent)": 0.742},
      {"sequence": "TATTTATTCTGGAAATAGCTGG", "sensor-assay potency score (higher = more potent)": -0.496},
      {"sequence": "TTTCATTTTGTCCTCTTGCGGA", "sensor-assay potency score (higher = more potent)": -0.379},
      {"sequence": "TTAGCATATACAAAGATCTGAT", "sensor-assay potency score (higher = more potent)": -0.612},
      {"sequence": "TGTCCTTTTTATCTTGTCGGGC", "sensor-assay potency score (higher = more potent)": -0.556},
      {"sequence": "TGGTTGCTGAACTTCTTCGTGA", "sensor-assay potency score (higher = more potent)": -1.01},
      {"sequence": "ATGACCTGAATCTTGGTGCAGT", "sensor-assay potency score (higher = more potent)": -0.901},
      {"sequence": "TTCATTTTGTCCTCTTGCGGAA", "sensor-assay potency score (higher = more potent)": -0.733}
    ]}
  ]
}
